Assay [1] in a line: NCI Yeast Anticancer Drug Screen. Data for the rad50 strain (AID 155).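 Note: 0% = growth of vehicle-only cultures of the same strain.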 Conditions: S. cerevisiae rad50 strain growth inhibition; at 50.0 µM; hits give high values. The essentials:
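Readout: growth inhibition relative to vehicle-treated cultures. Compound exposure was carried out in a genetically defined yeast strain deficient in DNA damage repair.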

Assay [2] can be described thus: NCI Yeast Anticancer Drug Screen. Data for the mec2-1 strain (AID 157). Conditions: S. cerevisiae mec2-1 strain, at 50.0 µM, hits give high values. The method, boiled down: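 mec2-1 yeast strain, carrying an alteration in DNA damage repair or cell cycle control, was exposed to compounds; growth inhibition was measured relative to vehicle-treated controls.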
Assay [3] is described as follows: NCI Yeast Anticancer Drug Screen. Data for the sgs1 mgt1 strain (AID 161).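 Note: 0% = growth of cultures given vehicle only.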 As to conditions: S. cerevisiae sgs1 mgt1 strain, at 50.0 µM, hits give high values. The essentials:
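Compounds are added to genetically altered yeast, and growth is compared with cultures given vehicle alone to give percent inhibition.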

Assay [4] in a line: NCI Yeast Anticancer Drug Screen. Data for the cln2 rad14 strain (AID 165).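 Note: 0% = growth equal to vehicle treated cultures.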 Conditions: S. cerevisiae cln2 rad14 strain, at 50.0 µM, hits give high values. The method, boiled down:
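Yeast carrying cln2 and rad14 alterations (cell cycle control and DNA damage repair) were exposed to compounds. Growth inhibition was measured against vehicle-treated controls.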

Assay [5] is described as follows: NCI Yeast Anticancer Drug Screen. Data for the bub3 strain (AID 167). Conditions: S. cerevisiae bub3 mutant strain, at 50.0 µM, hits give high values. The essentials: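 Readout: yeast growth inhibition, expressed relative to vehicle-only wells. The test organism is a mutant strain from a panel with lesions in DNA repair or checkpoint genes.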
Assay [6] can be described thus: NCI Yeast Anticancer Drug Screen. Data for the mlh1 rad18 strain (AID 175). As to conditions: S. cerevisiae mlh1 rad18 strain growth inhibition; at 50.0 µM; hits give high values. The essentials:
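Growth inhibition of the yeast strain was measured after compound exposure and expressed relative to vehicle-treated controls. The strain carries defined defects in DNA damage repair.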

Drawing on PubChem BioAssay (NCI), this text covers growth inhibition for 19 compounds.

SMILES strings stand for the structures. This is part of a sample that, as a whole, favours compounds with a hit. Of some 79,000 tested, about 15% had one in any assay. Unmarked numbers belong to inactive results. Active and inactive are the calls of the source. Cut-off read from the data, not from the text of the source: active = growth inhibition above about 70%; inactive = the rest.

Turning to `BrCc1ccc(C[P+](c2ccccc2)(c2ccccc2)c2ccccc2)cc1`, the growth inhibition was 26.3% in assay [1]; 15.3% in assay [2]; 16.2% in assay [3]; 7% in assay [4]; 29.2% in assay [5]; 28.4% in assay [6].

In the case of `COCC(Cl)/C(N)=N\S(=O)(=O)c1ccc(Cl)cc1` (centres undefined), the growth inhibition is 5.8% in assay [1]; -17.4% in assay [2]; 15.2% in assay [3]; 14.8% in assay [4]; 26.2% in assay [5]; 4.95% in assay [6].

In the case of `Cc1nc2nn[nH]n2c(=O)c1CCO`, the growth inhibition was 13.2% in assay [1]; 0.15% in assay [2]; 16.2% in assay [3]; 14.2% in assay [4]; -6.95% in assay [5]; -51.6% in assay [6].

Take `CN(C)CCCSc1nc2ccccc2[nH]1`: the growth inhibition was -7.85% in assay [1]; -13.8% in assay [2]; -20.6% in assay [3]; 0.75% in assay [4]; 7.1% in assay [5]; -6.6% in assay [6].

Turning to `CCCCCCCCCCCC(=O)Oc1c(Cl)cc(Cl)c(OC(=O)C(=O)Oc2c(Cl)cc(Cl)c(OC(=O)CCCCCCCCCCC)c2Cl)c1Cl`, the growth inhibition is -26.1% in assay [1]; -21.9% in assay [2]; -11.2% in assay [3]; 16.9% in assay [4]; -4.2% in assay [5]; -19.9% in assay [6].

Regarding `CCCCN(C=O)CCCC`, the growth inhibition in assay [1] was 20.7%; in assay [2] it was 17.3%; in assay [3] it was 17.4%; in assay [4], 9.45%; in assay [5] it was 4.75%; in assay [6] it was 3.7%.

In the case of `Cc1ccc(S(=O)(=O)N/N=C/c2cc(I)cc(I)c2O)cc1`, the growth inhibition is 99.5% (active) in assay [1]; 99.3% (active) in assay [2]; 99.2% (active) in assay [3]; 99.4% (active) in assay [4]; 98.3% (active) in assay [5]; 99.1% (active) in assay [6].

Regarding `CCCc1nc2ccc(C)cc2[nH]1`, the growth inhibition was 8.4% in assay [1]; -9% in assay [2]; -18.2% in assay [3]; -11.3% in assay [4]; -1.5% in assay [5]; 7.9% in assay [6].

Turning to `N#Cc1c(Cl)cccc1N1CCSCC1`, the growth inhibition was 1.75% in assay [1]; -20.8% in assay [2]; 15.3% in assay [3]; 18.2% in assay [4]; -0.9% in assay [5]; 0.1% in assay [6].

As to `Cc1cc(=O)c2cccc(-c3ccccc3)c2[nH]1`, the growth inhibition in assay [1] is 19.5%; in assay [2], 1.25%; in assay [3], 1.15%; in assay [4] it was -30.9%; in assay [5], -12.9%; in assay [6], 22.2%.

`c1cncc(C2c3[nH]c4ccccc4c3CCN2CCN2CCCCC2)c1` (centres undefined): the growth inhibition was -32.8% in assay [1]; -46.5% in assay [2]; -9.4% in assay [3]; -4.35% in assay [4]; -37.5% in assay [5]; -34.4% in assay [6].

As for `CC(C)OC(=O)C(=O)OC(C)C`, the growth inhibition in assay [1] is 14.3%; in assay [2], 20.1%; in assay [3], -24.3%; in assay [4] it was 0.1%; in assay [5], 0.85%; in assay [6], 1.85%.

Take `Nc1cc(S(=O)(=O)O)ccc1O`: the growth inhibition in assay [1] was -1%; in assay [2] it was -16.1%; in assay [3] it was -21.9%; in assay [4], -41.9%; in assay [5] it was 3.05%; in assay [6] it was -33.5%.

Regarding `COC1OC(COS(C)(=O)=O)C2OC(C)(C)OC12` (centres undefined), the growth inhibition is 11.6% in assay [1]; 1.85% in assay [2]; 3.55% in assay [3]; 11.6% in assay [4]; -9.3% in assay [5]; 21.9% in assay [6].

Take `O=C(Cl)c1ccc(Cc2ccc([N+](=O)[O-])cc2)cc1`: the growth inhibition in assay [1] was 14.8%; in assay [2], 8.4%; in assay [3], 11.4%; in assay [4] it was -21.9%; in assay [5] it was -17.1%; in assay [6] it was 12.4%.

For `O=S(=O)(Oc1cccc2ccccc12)c1ccc(Br)cc1`, the growth inhibition is 3.15% in assay [1]; -13.4% in assay [2]; 10.2% in assay [3]; -9.75% in assay [4]; 30.7% in assay [5]; -10.3% in assay [6].

For the compound `CC(=O)c1ccc2ccc3ccccc3c2c1O`, the growth inhibition in assay [1] was -3.85%; in assay [2] it was -8.75%; in assay [3], -14.3%; in assay [4], -30.6%; in assay [5], -8.4%; in assay [6], 5.25%.

On to `COC(=O)C1(C2CCCCCCC2=O)NC(=S)NC(=O)C1C#N` (centres undefined), for which the growth inhibition in assay [1] is 4.35%; in assay [2] it was -18.8%; in assay [3], -28.1%; in assay [4], 11.2%; in assay [5] it was -24.9%; in assay [6], -4.05%.

Turning to `C=C1C(=O)O[C@@H]2/C=C(/C)[C@@H](OC(C)=O)C/C=C(\C)C(O)[C@@H](OC(=O)/C(C)=C\C)C12` (some centres undefined), the growth inhibition in assay [1] was 17.4%; in assay [2], -0.2%; in assay [3], 22.5%; in assay [4], 9.1%; in assay [5] it was 12.6%; in assay [6], -50.4%.
